The text below walks through data of PubChem BioAssay.

Experiment [1] can be described thus: antimalarial activity against Dd2 strain (AID 2302;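 active = growth inhibition above 50% at the single 2 µM test dose, taken to imply half-maximal potency below 2 µM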;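 also: 0% = DMSO untreated growth and 100% = chloroquine plus artemisinin killed control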). Conditions: P. falciparum Dd2 in RBCs, LDH growth readout, 72 h; at 2 µM; stronger effect = higher value.
Experiment [2] in a line: human hepatoma cell viability loss – ATP luminescence, cytotoxicity control for P. falciparum antimalarial project, primary screen (AID 2303;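 active = inhibition above 50%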;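 also: 0% = DMSO wells and 100% = digitonin-killed cells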). The settings on record: HepG2 viability, 24-48 h, at 10 µM, stronger effect = higher value.
Experiment [3] has as its target L-lactate dehydrogenase (Plasmodium falciparum (isolate CDC / Honduras)) (UniProt Q27743). In words: PfLDH activity inhibition – cell lysate, 3D7 strain, counter-screen for P. falciparum growth inhibition project (AID 2304).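 Also: 0% = vehicle and 100% = reference inhibitor.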 Conditions: P. falciparum 3D7 crude extract, LDH APAD/NBT absorbance; at 2 µM; stronger effect = higher value. (A counterscreen serves to expose hits that act by an unwanted route or on another target.)

Experiment [4] in a line: inhibition of 3D7 malaria parasite growth – strain 3D7 (AID 2306).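 Also: 0% = DMSO wells and 100% = chloroquine plus artemisinin control wells.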 The settings on record: P. falciparum 3D7 erythrocytic growth, LDH absorbance, 72 h; at 2 µM; stronger effect = higher value.
Experiment [5] addresses Calcium-dependent protein kinase 1 (Plasmodium falciparum (isolate 3D7)) (UniProt P62344). Briefly: PfCDPK1 kinase inhibitors, biochemical, TCAMS library (AID 1159585; cut-off not given, nearly all actives have IC50 up to about 0.98 µM;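 also: inhibitors leave more ATP so luminescence rises with inhibition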). Conditions: recombinant PfCDPK1, Kinase-Glo ATP depletion luminescence. A general note: Kinase-Glo reads ATP consumption through a luciferase reaction.
In experiment [6] the target is Plasmodium falciparum protein kinase 6 (PK6, PF3D7_1337100) (UniProt Q8IDW1). In words: PfPK6 kinase inhibitors, biochemical, TCAMS library (AID 1159586). Conditions: recombinant PfPK6, Kinase-Glo ATP depletion luminescence.
Experiment [7] concerns the target Protein kinase 7 (PK7), Plasmodium falciparum 3D7 (PF3D7_0213400) (UniProt Q7YTF7). Briefly: inhibition of Plasmodium PK7 catalytic activity – biochemical, TCAMS antimalarial set, Kinase-Glo luminescence (AID 1159587). Conditions: recombinant PfPK7, Kinase-Glo ATP depletion luminescence.
Experiment [8] deals with Calcium-dependent protein kinase 4 (Plasmodium falciparum (isolate 3D7)) (UniProt Q8IBS5). In words: PfCDPK4 kinase inhibitors, biochemical, TCAMS library (AID 1159588; cut-off not given, nearly all actives have IC50 up to about 0.91 µM). Conditions: recombinant PfCDPK4, Kinase-Glo ATP depletion luminescence.

Each structure is given as a SMILES string. Values without a mark were called inactive. For some of these results: Measured potencies and affinities stand elsewhere. The source made the active and inactive calls. Unless noted, no rule for the calls is given here.

L-lactate dehydrogenase (Plasmodium falciparum (isolate CDC / Honduras)), sequence (Q27743 whole entry, looked up): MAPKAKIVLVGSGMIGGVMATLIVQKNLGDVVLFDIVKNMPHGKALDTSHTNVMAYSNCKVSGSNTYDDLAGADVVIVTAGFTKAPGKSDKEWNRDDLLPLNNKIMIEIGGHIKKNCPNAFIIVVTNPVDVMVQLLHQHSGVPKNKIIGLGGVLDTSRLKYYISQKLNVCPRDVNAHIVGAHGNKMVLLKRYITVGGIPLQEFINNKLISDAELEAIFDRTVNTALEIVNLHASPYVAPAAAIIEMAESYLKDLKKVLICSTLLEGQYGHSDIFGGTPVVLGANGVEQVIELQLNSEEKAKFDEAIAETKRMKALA
Calcium-dependent protein kinase 1 (Plasmodium falciparum (isolate 3D7)), sequence (P62344 whole entry, looked up): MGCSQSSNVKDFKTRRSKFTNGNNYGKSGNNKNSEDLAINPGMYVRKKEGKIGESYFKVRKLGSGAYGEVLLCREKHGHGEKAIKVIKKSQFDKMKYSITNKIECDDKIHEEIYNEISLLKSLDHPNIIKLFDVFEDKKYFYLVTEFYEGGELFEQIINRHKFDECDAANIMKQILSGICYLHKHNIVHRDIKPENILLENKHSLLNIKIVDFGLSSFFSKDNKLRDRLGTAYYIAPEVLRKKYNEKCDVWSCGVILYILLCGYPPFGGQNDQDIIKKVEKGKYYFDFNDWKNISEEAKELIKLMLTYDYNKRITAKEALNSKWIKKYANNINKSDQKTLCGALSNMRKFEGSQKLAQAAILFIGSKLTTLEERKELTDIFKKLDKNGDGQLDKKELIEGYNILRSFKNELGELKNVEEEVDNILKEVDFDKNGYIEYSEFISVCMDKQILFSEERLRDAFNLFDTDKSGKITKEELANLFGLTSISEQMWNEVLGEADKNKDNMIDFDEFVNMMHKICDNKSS
Plasmodium falciparum protein kinase 6 (PK6, PF3D7_1337100), sequence (Q8IDW1 1-305): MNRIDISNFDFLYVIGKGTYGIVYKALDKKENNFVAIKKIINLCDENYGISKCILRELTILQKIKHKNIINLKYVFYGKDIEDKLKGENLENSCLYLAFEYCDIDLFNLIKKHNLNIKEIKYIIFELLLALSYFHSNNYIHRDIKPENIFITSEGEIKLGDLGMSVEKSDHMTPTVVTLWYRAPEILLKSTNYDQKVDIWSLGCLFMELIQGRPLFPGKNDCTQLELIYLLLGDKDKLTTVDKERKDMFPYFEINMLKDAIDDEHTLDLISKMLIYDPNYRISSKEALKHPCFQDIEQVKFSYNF
Calcium-dependent protein kinase 4 (Plasmodium falciparum (isolate 3D7)), sequence (Q8IBS5 whole entry, looked up): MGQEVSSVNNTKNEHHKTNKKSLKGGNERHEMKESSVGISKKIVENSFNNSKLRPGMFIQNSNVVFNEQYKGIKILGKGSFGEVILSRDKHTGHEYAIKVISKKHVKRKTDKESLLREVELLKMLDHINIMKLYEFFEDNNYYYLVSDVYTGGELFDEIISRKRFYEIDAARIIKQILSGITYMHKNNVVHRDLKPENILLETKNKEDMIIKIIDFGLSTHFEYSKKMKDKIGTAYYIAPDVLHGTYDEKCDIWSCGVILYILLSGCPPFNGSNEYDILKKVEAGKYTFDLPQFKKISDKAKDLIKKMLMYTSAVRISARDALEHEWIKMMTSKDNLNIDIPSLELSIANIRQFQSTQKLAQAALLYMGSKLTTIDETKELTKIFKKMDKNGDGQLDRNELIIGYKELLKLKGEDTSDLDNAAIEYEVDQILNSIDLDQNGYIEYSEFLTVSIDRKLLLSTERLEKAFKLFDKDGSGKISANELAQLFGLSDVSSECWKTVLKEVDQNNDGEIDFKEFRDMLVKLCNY
Protein kinase 7 (PK7), Plasmodium falciparum 3D7 (PF3D7_0213400), sequence (Q7YTF7 1-343): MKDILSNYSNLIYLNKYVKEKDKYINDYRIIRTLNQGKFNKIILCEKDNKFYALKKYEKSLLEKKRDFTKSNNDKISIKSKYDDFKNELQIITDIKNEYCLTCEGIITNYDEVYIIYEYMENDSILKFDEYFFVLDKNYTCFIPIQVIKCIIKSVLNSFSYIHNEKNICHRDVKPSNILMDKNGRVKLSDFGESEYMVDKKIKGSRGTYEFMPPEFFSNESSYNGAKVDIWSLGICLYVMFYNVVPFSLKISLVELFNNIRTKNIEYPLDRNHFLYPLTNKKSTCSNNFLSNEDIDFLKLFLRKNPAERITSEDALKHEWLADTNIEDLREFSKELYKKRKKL

By inhibition is commonly meant the drop in the measured response relative to a control, in per cent. Regarding `CN(C)c1cccc2c1nc(-c1ccco1)n2CC1CCCN1` (stereo not given), the results for the growth inhibition in experiment [1] and in experiment [4] were 46% and 86% (active), respectively. Further, the inhibition in experiment [2] is -1%; in experiment [3] it was 6%. Further, the outcome in experiment [5], in experiment [6], in experiment [7] and in experiment [8] was inactive.
For the molecule `Cc1cc(C(=O)Nc2ccc(OCc3ccccc3)cc2)on1`, the growth inhibition was 89% (active) in experiment [1] and 87% (active) in experiment [4]. The inhibition in experiment [2] and in experiment [3] was 1% in each case. Also, the result in experiment [5], in experiment [6], in experiment [7] and in experiment [8] was inactive.
Consider `CC(C)(C)c1ccc(CNC(=O)c2ccc(-c3nc4ccc(Cl)cc4[nH]3)cc2)cc1`, for which the growth inhibition in experiment [1] was 2%; in experiment [4] it was 93% (active). Further, the results for the inhibition in experiment [2] and in experiment [3] were 14% and -2%, respectively. Further, the result in experiment [5], in experiment [6], in experiment [7] and in experiment [8] was inactive.
On to `COc1cccc(-c2cccc(CNC3CCN(CC4Cn5c(=O)ccc6ccc(F)c4c65)CC3)c2)c1` (stereo not given), for which the results for the growth inhibition in experiment [1] and in experiment [4] were 15% and 99% (active), respectively. Further, the inhibition in experiment [2] was 23%; in experiment [3] it was 4%. The outcome in experiment [5], in experiment [6], in experiment [7] and in experiment [8] was inactive.
Consider `COc1ccc(COc2c(OC)cc(Cc3cnc(N)nc3N)cc2OC)cc1`, for which the growth inhibition in experiment [1] is 23%; in experiment [4] it was 90% (active). Moreover, the results for the inhibition in experiment [2] and in experiment [3] were 5% and 1%, respectively. Moreover, the result in experiment [5], in experiment [6], in experiment [7] and in experiment [8] was inactive.
For `CN(C)C(=O)CC(=O)NCc1c(Cl)cccc1Cl`, the growth inhibition in experiment [1] is 2%; in experiment [4], 95% (active). For the same molecule, the inhibition in experiment [2] is 2%; in experiment [3], -4%. Also, the result in experiment [5], in experiment [6], in experiment [7] and in experiment [8] was inactive.
`O=C(NC1CCN(Cc2ccccc2O)C1)c1cccc(C(F)(F)F)c1` (stereo not given): the growth inhibition in experiment [1] was 62% (active); in experiment [4], 98% (active). The inhibition in experiment [2] was -4%; in experiment [3], 4%. Besides, the result in experiment [5], in experiment [6], in experiment [7] and in experiment [8] was inactive.
Regarding `CCN1CCC(N(Cc2ccc(-c3ccc(C(F)(F)F)cc3)cc2)C(=O)Cn2c(CCc3cccc(F)c3F)cc(=O)c3ccccc32)C1` (stereo not given), the growth inhibition was 84% (active) in experiment [1] and 93% (active) in experiment [4]. Further, the inhibition was 43% in experiment [2] and 3% in experiment [3]. Moreover, the outcome in experiment [5], in experiment [6], in experiment [7] and in experiment [8] was inactive.
In the case of `O=C(Nc1ccc(-c2ccc(-c3nc4ccccc4[nH]3)cc2)cc1)Nc1ccc(Cl)c(Cl)c1`, the growth inhibition in experiment [1] is 100% (active); in experiment [4], 102% (active). For the same molecule, the values for the inhibition in experiment [2] and in experiment [3] were 68% (active) and 4%, respectively. In addition, the result in experiment [5], in experiment [6], in experiment [7] and in experiment [8] was inactive.
Consider `O=C(Nc1ccc(Cl)cc1)c1ccc(CN2CCCN(Cc3cccc(Cl)c3)CC2)cc1`, for which the values for the growth inhibition in experiment [1] and in experiment [4] were 15% and 96% (active), respectively. Further, the results for the inhibition in experiment [2] and in experiment [3] were 53% (active) and 1%, respectively. The outcome in experiment [5], in experiment [6], in experiment [7] and in experiment [8] was inactive.
Consider `N#Cc1cccc(NC(=O)Nc2ccc(-c3ccc(-c4nc5ccc(C(F)(F)F)cc5[nH]4)cc3)cc2)c1`, for which the growth inhibition in experiment [1] was 100% (active); in experiment [4] it was 102% (active). Also, the inhibition is 51% (active) in experiment [2] and -2% in experiment [3]. Besides, the outcome in experiment [5], in experiment [6], in experiment [7] and in experiment [8] was inactive.
For the molecule `NCCNc1ccc([N+](=O)[O-])cc1C(=O)Nc1cccc(C(F)(F)F)c1`, the growth inhibition was 33% in experiment [1] and 94% (active) in experiment [4]. The inhibition in experiment [2] is 1%; in experiment [3], 0%. The result in experiment [5], in experiment [6], in experiment [7] and in experiment [8] was inactive.
Consider `O=C(Nc1cccnc1)c1cc(-c2cccnc2)nc2ccc(Br)cc12`, for which the growth inhibition in experiment [1] is 60% (active); in experiment [4], 99% (active). Also, the values for the inhibition in experiment [2] and in experiment [3] were 9% and 1%, respectively. The result in experiment [5], in experiment [6], in experiment [7] and in experiment [8] was inactive.
Regarding `CCOc1ccc2nc(-c3ccccc3)cc(NN=Cc3ccncc3)c2c1`, the figures for the growth inhibition in experiment [1] and in experiment [4] were 101% (active) and 102% (active), respectively. The values for the inhibition in experiment [2] and in experiment [3] were 19% and 0%, respectively. Moreover, the outcome in experiment [5], in experiment [6], in experiment [7] and in experiment [8] was inactive.
Consider `Nc1c2c(nc3ccc(NC(=O)c4ccccc4)cc13)CCCC2`, for which the growth inhibition in experiment [1] is 8%; in experiment [4], 99% (active). Moreover, the inhibition in experiment [2] was 0%; in experiment [3], -8%. Besides, the outcome in experiment [5], in experiment [6], in experiment [7] and in experiment [8] was inactive.
For the molecule `Cc1ccc(NC(=O)C(C)Sc2n[nH]c(-c3ccccc3Br)n2)cc1` (stereo not given), the growth inhibition in experiment [1] is 90% (active); in experiment [4], 89% (active). Further, the inhibition in experiment [2] was 2%; in experiment [3], -4%. Also, the outcome in experiment [5], in experiment [6], in experiment [7] and in experiment [8] was inactive.
Regarding `Cc1cccc2[nH]c(-c3cccc(-c4ccc(CNCCc5ccncc5)cc4)c3)nc12`, the growth inhibition in experiment [1] and in experiment [4] was 100% (active) each time. The figures for the inhibition in experiment [2] and in experiment [3] were 40% and -2%, respectively. Also, the outcome in experiment [5], in experiment [6], in experiment [7] and in experiment [8] was inactive.
`N#Cc1cccc(C(=O)NC2CCN(c3ccnc(Nc4ccc(F)cc4)n3)C2)c1` (stereo not given): the growth inhibition was 91% (active) in experiment [1] and 98% (active) in experiment [4]. In addition, the inhibition in experiment [2] was 4%; in experiment [3] it was -8%. Moreover, the outcome in experiment [5], in experiment [6], in experiment [7] and in experiment [8] was inactive.
`O=C(/C=C/c1ccc(Cl)cc1)NCCCCCN1CCCC(C(=O)Nc2ccc(Cl)c(Cl)c2)C1` (stereo not given): the growth inhibition in experiment [1] was 3%; in experiment [4], 96% (active). For the same molecule, the inhibition in experiment [2] is 27%; in experiment [3], -3%. Also, the result in experiment [5], in experiment [6], in experiment [7] and in experiment [8] was inactive.
Regarding `Cc1ccc2c(=O)cc(CCc3cccc(F)c3F)n(CC(=O)N(Cc3ccc(-c4ccc(C(F)(F)F)cc4)cc3)C3CCN(C(C)C)CC3)c2n1`, the figures for the growth inhibition in experiment [1] and in experiment [4] were 49% and 100% (active), respectively. Besides, the inhibition in experiment [2] is 58% (active); in experiment [3], -2%. The outcome in experiment [5], in experiment [6], in experiment [7] and in experiment [8] was inactive.
